In ChEMBL document CHEMBL3988442, “University of Dundee, Small-Polar-MMV Screening Library” (2021):
The whole screen tested about 48,000 compounds, of which about 13,000 (27%) showed an effect of 50% or more. The list shows a part of the results.

Each molecule was assayed on Wolbachia pipientis (assay: Anti-Wolbachia Cell-Based Screen). Settings: 5 µM.
Format: functional
Set-up: scale not given: in the data most compounds retested in dose-response had high values
For O=S(=O)(c1cccnc1)N1CCN(CCn2ccnc2)CC1, the “Percent Effect” value was 2.586%. In the case of Cc1cc(C)n(-c2ccc(C(C)NS(N)(=O)=O)cc2)n1 (configuration not stated), the “Percent Effect” value is reported as -26.74%. In the case of CCCC(=O)NC(C)c1nnc2n1CCC2 (configuration not stated), the “Percent Effect” value is reported as 66.57%. With CCOCCNC(=O)C(CCSC)NC(=O)c1ccc2ccccc2n1 (configuration not stated) the “Percent Effect” value was 5.309%. In the case of COCCn1c2c(ccc1=O)CCN(C(=O)C1CC=CC1)CC2, the “Percent Effect” value is reported as 102.1%. In the case of O=C(CCOc1cccc(Cl)c1)N1CCN(c2cnccn2)CC1, the “Percent Effect” value is reported as 103.8%. Cn1nc(Cn2cccn2)c2c1CN(C1CCOCC1)C2.O=C(O)C(F)(F)F was tested, and the “Percent Effect” value was 2.859%. For Cc1ccccc1N1CC2(CCN(Cc3nccn3C)C2)CC1=O.O=C(O)C(F)(F)F (configuration not stated), the “Percent Effect” value was 12.68%. For Cc1ccc(N2CCCN(C(=O)CCc3nccs3)CC2)nn1, the “Percent Effect” value was 105.9%. For CCOc1ncnc2c1CCN(C(=O)NCc1cccnc1)CC2.O=C(O)C(F)(F)F, the “Percent Effect” value was 0.188%. In the case of Cc1cc(CNC(=O)C2CCC(=O)N(Cc3ccccc3F)C2)on1 (configuration not stated), the “Percent Effect” value is reported as -7.53%. With CN1CC(c2ccccc2)CC12CCN(C(=O)c1ccc(Cl)cn1)CC2 (configuration not stated) the “Percent Effect” value was -6.025%. CC(=O)N1CCOCC(Cc2ccc3c(ccn3C)c2)C1 (configuration not stated) was tested, and the “Percent Effect” value was 138.8%. With Cc1cnc(CN2CCCCC2c2nc(-c3ccccc3)no2)cn1 (configuration not stated) the “Percent Effect” value was 19.76%. With Cc1nc(CN2CCCN(CC(=O)N(C)C(C)(C)C#N)CC2)no1 the “Percent Effect” value was 10.3%. In the case of CCN(c1ccc(C(=O)N2CCCCCC2)cc1)S(=O)(=O)CC, the “Percent Effect” value is reported as 148.2%. With CC(C)(C)n1ncc(NCC(O)c2ccccc2)c(Cl)c1=O (configuration not stated) the “Percent Effect” value was 108.9%. With Cc1noc([C@]23COC[C@H]2CN(C(=O)C2CCOCC2)C3)n1 the “Percent Effect” value was -8.72%. For CN(CCO)Cc1cc(=O)n2cc(Br)ccc2n1, the “Percent Effect” value was 0.309%. With CCC(SC)C(=O)N1CCC(n2ccnn2)CC1 (configuration not stated) the “Percent Effect” value was 9.459%. With COC(C(=O)N1CCCN(Cc2cscn2)CC1)c1ccccc1 (configuration not stated) the “Percent Effect” value was -16.29%. For O=C(Nc1cnn(CCN2CCOCC2)c1)c1cc(F)ccc1F, the “Percent Effect” value was -10.74%. CCCc1nc(NCCCO)c2c(n1)c(C)nn2CC was tested, and the “Percent Effect” value was 2.078%. For Cc1ccnc(NC(=O)c2cc(C)oc2C)c1, the “Percent Effect” value was 11.88%. For CC(C)c1nccn1CCCNC(=O)c1ccc(-c2ccncc2)nc1, the “Percent Effect” value was 3.275%. Cc1cc(C)nc(N2Cc3cnn(Cc4ccc(F)cc4)c3C2)n1 was tested, and the “Percent Effect” value was 10.67%. For Cc1noc(C)c1CNCC1Cn2nncc2CO1.O=C(O)C(F)(F)F (configuration not stated), the “Percent Effect” value was 106%. In the case of CN(Cc1cccc(OC(F)(F)F)c1)C(=O)Cc1ccon1, the “Percent Effect” value is reported as -6.414%. With COCCN1C(=O)CC[C@]12CC[C@@H](NCc1cccc(C)n1)CC2.O=C(O)C(F)(F)F the “Percent Effect” value was -11.86%. With CC(C)CCN1CCCC12Cc1ccccc1CNC2=O (configuration not stated) the “Percent Effect” value was 106.1%. COC[C@]12COC[C@H]1CN(Cc1ccc3c(c1)OCO3)C2.O=C(O)C(F)(F)F was tested, and the “Percent Effect” value was 110.8%. For CCc1nnsc1C(=O)N1CCCN(Cc2cnn(C)c2)CC1, the “Percent Effect” value was 1.125%. For Cc1cccc(C(=O)N2CCCn3c(CN4CCCCC4)nnc3C2)c1, the “Percent Effect” value was -5.352%. With Cc1cccc(C(=O)N2CCn3cnc(COCC4CC4)c3C2)c1 the “Percent Effect” value was -5.443%. With Nc1cc(-c2cncnc2C2CCN(C(=O)c3ccccc3)C2)ccn1 (configuration not stated) the “Percent Effect” value was 132.6%. In the case of COc1ccc(CN2CC[C@H]3O[C@@H](C(=O)NCC4CC4)CC[C@H]32)cc1.O=C(O)C(F)(F)F, the “Percent Effect” value is reported as 93.13%. In the case of COc1c(F)cc(-c2cn(CCn3c(C)cc(C)nc3=O)nn2)cc1Cl, the “Percent Effect” value is reported as -4.684%. With CCC(CC)C(CNC(=O)Nc1cc(C)nn1C)N1CCOCC1 (configuration not stated) the “Percent Effect” value was -3.913%. For O=C(c1cscn1)N1CCC(Cc2cnc3[nH]ccc3c2)C1 (configuration not stated), the “Percent Effect” value was 91.07%. In the case of CN(CCc1ccncc1)CC1CCCN1c1cccnn1 (configuration not stated), the “Percent Effect” value is reported as 116.4%. For CN1CCC2(COCCN(Cc3ccc4c(c3)OCO4)C2)C1.O=C(O)C(F)(F)F.O=C(O)C(F)(F)F (configuration not stated), the “Percent Effect” value was -6.126%. With COc1ccc(NC(=O)c2ccoc2C)c(N2CCN(C(C)=O)CC2)n1 the “Percent Effect” value was 0.9885%. For O=C(NCC1CC1)[C@@H]1CCO[C@@H]2CCN(Cc3ccc(F)cc3)C[C@H]21.O=C(O)C(F)(F)F, the “Percent Effect” value was -1.927%. O=C(Cn1cnnn1)N1CCCCC1Cn1cccn1 (configuration not stated) was tested, and the “Percent Effect” value was -6.209%. For CS(=O)(=O)N1CCC(c2cnc(-c3cn[nH]c3)cn2)CC1, the “Percent Effect” value was 122.9581%. For CCc1nc(C2CCCN(C(=O)c3ccc4c(c3)nnn4C)C2)no1 (configuration not stated), the “Percent Effect” value was 5.742%. In the case of CN1CCCC1CNC(=O)CCCOc1ccc(F)cc1 (configuration not stated), the “Percent Effect” value is reported as -3.981%. With O=C(c1ccc(-n2ccnc2)nn1)N1CCCCC1Cn1cccn1 (configuration not stated) the “Percent Effect” value was -18.3%. CN(Cc1ccc2nsnc2c1)C(=O)CCc1cc2n(n1)CCCNC2 was tested, and the “Percent Effect” value was -10.43%. For O=C(C1CC=CC1)N1CCC2(CCN(Cc3cccc(F)c3)CC2)C1, the “Percent Effect” value was 0.9808%. In the case of CCOCC1CN(C(=O)c2cccc(C)n2)Cc2cnn(C)c21 (configuration not stated), the “Percent Effect” value is reported as 129.5%. For CCc1cnc(N)nc1NCCCn1nc(C)nc1C, the “Percent Effect” value was 4.841%. For Cc1cc(C(=O)NCc2ccc(N3CCCC(C(N)=O)C3)cc2)[nH]n1 (configuration not stated), the “Percent Effect” value was -1.321%. For COCCN(Cc1ccncc1)C(=O)C1COc2ccccc2C1 (configuration not stated), the “Percent Effect” value was -25.57%. In the case of CN(Cc1nnc2ccccn12)C(=O)CCC1CCCC1, the “Percent Effect” value is reported as -7.535%. With Cc1cnc(C)c(N2CCC(Cc3ccccc3Cl)(C(=O)O)CC2)n1 the “Percent Effect” value was 2.277%. In the case of CC1(C)OC(=O)N(CCOc2ccc(F)cc2)C1=O, the “Percent Effect” value is reported as 112.1%.
